Molecules are shown by their SMILES. Inconclusive results are not listed. A call without a number means that no potency is given here. Active and inactive are the calls of the source. Calls come from the whole dose curve; as a rule, active = well fitted inhibition curve with a large enough effect; inconclusive = small, poorly fitted or top-dose-only effect; inactive = flat fitted curve, though single readings scatter.
Potency is the fitted concentration of half-maximal effect.

One test concerns TAB165. Nature of the test: qHTS profiling for inhibitors of Plasmodium falciparum proliferation (AID 504749). Note: nearly all actives have a fitted effect of over 60% in size. The note with it: P. falciparum in erythrocytes, SYBR Green DNA, 72 h; series mostly up to 28.7 µM. A digest of the protocol: (§1)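 In a 72 h erythrocytic culture (37 C, humidified, 5% CO2) at 2.5% hematocrit and 0.3% starting parasitemia, compounds were tested; SYBR Green I in detergent lysis buffer stained parasite DNA overnight.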
For orientation: qHTS replaces the single test concentration by a dilution series.
Take `CC(CNC(=O)c1cccnc1)NC(=O)c1cccnc1` (stereo not given): the Potency result was “inactive”.
Still for that read-out and setting: for `CC(C)(C)CC(C)(C)c1cc(Cc2cc(C(C)(C)CC(C)(C)C)cc(-n3nc4ccccc4n3)c2O)c(O)c(-n2nc3ccccc3n2)c1` the value was “inactive”.
For the molecule `CCCCC(CC)COS(=O)(=O)O` (stereo not given), the Potency entry is “inactive”.
Same read-out and setting: for `CCc1ccc(S(=O)(=O)O)cc1` the value was “inactive”.
Same read-out and setting: for `CO[C@H]1C[C@@H]2CC[C@@H](C)[C@@](O)(O2)C(=O)C(=O)N2CCCC[C@H]2C(=O)O[C@H]([C@H](C)C[C@@H]2CC[C@@H](OC(=O)C(C)(CO)CO)[C@H](OC)C2)CC(=O)[C@H](C)/C=C(\C)[C@@H](O)[C@@H](OC)C(=O)[C@H](C)C[C@H](C)/C=C/C=C/C=C/1C` the value was “inactive”.
Same read-out and setting: for `CN1C(=O)OC(C)(C)C1=O` the value was “inactive”.
For `CC(=O)[C@H]1CC[C@H]2[C@@H]3C=CC4=CC(=O)CC[C@@]4(C)[C@H]3CC[C@]12C`, the Potency result was “inactive”.
On the same count and under the same terms, for `CCC(C)[C@@H](N)C(=O)O` (stereo not given in full) the value was “inactive”; for `O=C(O)C1=C(CSc2nnnn2CS(=O)(=O)O)CS[C@@H]2[C@H](NC(=O)[C@H](O)c3ccccc3)C(=O)N12`, “inactive”; for `CCCCO`, “inactive”.
Consider `NC(=O)[C@@H]1CCCN1C(=O)[C@H](Cc1cnc[nH]1)NC(=O)[C@@H]1CCC(=O)N1`, for which the Potency entry is “inactive”.
`CCOc1ccc(S(=O)(=O)O)c2cccnc12`: the Potency entry was “inactive”.
Same read-out and setting: for `[O-][N+](=Nc1ccccc1)c1ccccc1` the value was “inactive”.
Same read-out and setting: to `CN[C@@H]1[C@H](O[C@H]2[C@H](O[C@H]3[C@H](O)[C@@H](O)[C@H](N=C(N)N)[C@@H](O)[C@@H]3N=C(N)N)O[C@@H](C)[C@]2(O)C=O)O[C@@H](CO)[C@H](O)[C@H]1O` belongs “inactive”; to `CCC(O)c1ccccc1` (stereo not given), “inactive”.
Take `NC(=O)[C@H]1O[C@@H](O)[C@H](O)[C@@H](O)[C@@H]1O`: the Potency result was “inactive”.
Same read-out and setting: to `CCN(CC)CCOC(=O)c1cccnc1` belongs “inactive”.
The same measure, in the same setting: to `CCOC(C)OCC` belongs “inactive”; to `NC(=O)C1c2ccccc2CCc2ccccc21`, “inactive”; to `Nc1nc(=O)n([C@@H]2CS[C@H](CO)O2)cc1F`, “inactive”.

Another test deals with W2. The description is as above. The note with it: P. falciparum in erythrocytes, SYBR Green DNA, 72 h; series mostly up to 28.7 µM. In short, it runs like this:
as §1
As for `O=P(O)(O)OC[C@H]1O[C@](O)(COP(=O)(O)O)[C@@H](O)[C@@H]1O`, the Potency result is “inactive”.
The same measure, in the same setting: to `NC(=O)Oc1ccc(Cc2ccccc2)cc1` belongs “inactive”; to `O=C(O)CCC(=O)c1ccc(-c2ccccc2)cc1`, “inactive”; to `COc1cc(NCCCC(C)N)c2ncccc2c1` (stereo not given), 1510 nM (active).
Consider `CCCOc1cc(N)ccc1C(=O)OCCN(CC)CC`, for which the Potency entry was “inactive”.
Still for that read-out and setting: for `CCCCCCCCCCCCOCCCN` the value was “inactive”; for `O=S(=O)(O)CC(S)CS` (stereo not given), “inactive”.
In the case of `O=C1[O][Bi][O]c2ccccc21`, the Potency result was “inactive”.
With `Cc1ccc(S(=O)(=O)O)cc1C`, the Potency entry was “inactive”.
As for `CN1C(=O)C[C@@H](C(=O)N[C@@H](Cc2cnc[nH]2)C(=O)N2CCC[C@H]2C(N)=O)NC1=O`, the Potency entry was “inactive”.
Same read-out and setting: for `Cc1cc(-c2ccc(N=Nc3ccc4c(S(=O)(=O)O)cc(S(=O)(=O)O)c(N)c4c3O)c(C)c2)ccc1N=Nc1ccc2c(S(=O)(=O)O)cc(S(=O)(=O)O)c(N)c2c1O` the value was “inactive”.
In the case of `NC(=S)NS(=O)(=O)c1ccc(N)cc1`, the Potency result was “inactive”.
Same read-out and setting: for `COC(=O)CC[C@H](N)C(=O)O` the value was “inactive”; for `Cc1nc(NS(=O)(=O)c2ccc(N)cc2)nc(C)c1Br`, “inactive”; for `NCC(O)CC(=O)O` (stereo not given), “inactive”.
Still for that read-out and setting: to `CCCCCCCCCCCC(=O)N(CCO)CCO` belongs “inactive”; to `CC(C)(COP(=O)(O)OP(=O)(O)OC[C@H]1O[C@@H](n2cnc3c(N)ncnc32)[C@H](O)[C@@H]1OP(=O)(O)O)C(O)C(=O)NCCC(=O)NCCS` (stereo not given in full), “inactive”; to `COc1ccc(/C=C/C(=O)OCCC(C)C)cc1`, “inactive”.
The same measure, in the same setting: for `O=C1c2ccccc2CN2C(=O)c3ccccc3CN12` the value was “inactive”; for `CC1=CC(=O)NS(=O)(=O)O1`, “inactive”; for `CC(CNC(=O)c1cccnc1)NC(=O)c1cccnc1` (stereo not given), “inactive”.
With `CC(C)(C)CC(C)(C)c1cc(Cc2cc(C(C)(C)CC(C)(C)C)cc(-n3nc4ccccc4n3)c2O)c(O)c(-n2nc3ccccc3n2)c1`, the Potency entry is “inactive”.
On the same count and under the same terms, to `CCCCC(CC)COS(=O)(=O)O` (stereo not given) belongs “inactive”.
Same read-out and setting: for `CCc1ccc(S(=O)(=O)O)cc1` the value was “inactive”; for `CO[C@H]1C[C@@H]2CC[C@@H](C)[C@@](O)(O2)C(=O)C(=O)N2CCCC[C@H]2C(=O)O[C@H]([C@H](C)C[C@@H]2CC[C@@H](OC(=O)C(C)(CO)CO)[C@H](OC)C2)CC(=O)[C@H](C)/C=C(\C)[C@@H](O)[C@@H](OC)C(=O)[C@H](C)C[C@H](C)/C=C/C=C/C=C/1C`, “inactive”.
Still for that read-out and setting: for `CN1C(=O)OC(C)(C)C1=O` the value was “inactive”.
Take `CC(=O)[C@H]1CC[C@H]2[C@@H]3C=CC4=CC(=O)CC[C@@]4(C)[C@H]3CC[C@]12C`: the Potency result is “inactive”.
Regarding `CCC(C)[C@@H](N)C(=O)O` (stereo not given in full), the Potency entry was “inactive”.
On the same count and under the same terms, to `O=C(O)C1=C(CSc2nnnn2CS(=O)(=O)O)CS[C@@H]2[C@H](NC(=O)[C@H](O)c3ccccc3)C(=O)N12` belongs “inactive”.
The same measure, in the same setting: to `CCCCO` belongs “inactive”; to `NC(=O)[C@@H]1CCCN1C(=O)[C@H](Cc1cnc[nH]1)NC(=O)[C@@H]1CCC(=O)N1`, “inactive”.
As for `CCOc1ccc(S(=O)(=O)O)c2cccnc12`, the Potency entry was “inactive”.
Same read-out and setting: for `[O-][N+](=Nc1ccccc1)c1ccccc1` the value was “inactive”; for `CN[C@@H]1[C@H](O[C@H]2[C@H](O[C@H]3[C@H](O)[C@@H](O)[C@H](N=C(N)N)[C@@H](O)[C@@H]3N=C(N)N)O[C@@H](C)[C@]2(O)C=O)O[C@@H](CO)[C@H](O)[C@H]1O`, “inactive”; for `CCC(O)c1ccccc1` (stereo not given), “inactive”.
The same measure, in the same setting: for `NC(=O)[C@H]1O[C@@H](O)[C@H](O)[C@@H](O)[C@@H]1O` the value was “inactive”; for `CCN(CC)CCOC(=O)c1cccnc1`, “inactive”; for `CCOC(C)OCC`, “inactive”.
Still for that read-out and setting: to `NC(=O)C1c2ccccc2CCc2ccccc21` belongs “inactive”; to `Nc1nc(=O)n([C@@H]2CS[C@H](CO)O2)cc1F`, “inactive”.

Values taken from PubChem BioAssay (NCATS).
